Results from PubChem BioAssay.
Results filed as inconclusive are left out. Values without a mark were called inactive. Active and inactive are the calls of the source.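 How the source made its calls: active means viability at or below 27.92% in each of two runs, the all-compound median minus 4 SD; inconclusive means no clear call, values can overlap the other calls; inactive means the rest.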

Assay: growth suppression of PTEN-deleted HCT116, pilot screen, cell-based, HCT116 clonal line, CellTiter-Glo (AID 824);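 further: 0% = 20 µM Hyamine control and 100% = vehicle cell control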
Details: 60 h, at 10 µM, hits give low values

For `CS(=O)(=O)N(Cc1ccc(C(=O)NCc2ccco2)cc1)c1ccccc1`, which viability is on record?
The viability was 100%.

Which viability does the source give for `COc1ccc(N(CC(=O)N2CCN(C)CC2)S(C)(=O)=O)cc1OC` here?
The viability was 97.5%.

Which viability does the source give for `Cc1ncc(CO)c2cc(S(=O)(=O)c3ccc(F)cc3)c(=O)oc12` here?
The viability was 96.7%.

Which viability does the source give for `CCN(CC)c1ccc(/C=N/n2c(C)cc(C)cc2=O)cc1` here?
Its viability is 93%.

With `COc1ccc(C)cc1NC(=O)c1cc2c(CO)cnc(C)c2oc1=N` as the molecule, how does the viability read?
The viability was 89.7%.

For `Cc1cc(C)nc(SCC(=O)Nc2ccc(S(=O)(=O)Nc3onc(C)c3C)cc2)n1`, which viability is on record?
Its viability is 101%.

Which viability does the source give for `CCCCOC(=O)c1ccc(NS(=O)(=O)c2cc(-c3nnnn3CC)ccc2OC)cc1` here?
Its viability is 98%.

Which viability does the source give for `Cc1oc(-c2ccc(Cl)cc2)nc1CN1CCCC(C(=O)N2CCN(C(=O)c3ccco3)CC2)C1` (stereo not given) here?
Its viability is 54.6%.

Which viability does the source give for `COc1ccc(NC(=O)N(Cc2ccc(C)cc2)Cc2ccccn2)c(OC)c1` here?
Its viability is 96%.

With `O=C(O)c1ccc(NS(=O)(=O)c2cccc3cccnc23)cc1` as the molecule, how does the viability read?
The viability was 94.1%.

Which viability does the source give for `Cc1c(C(=O)NCc2ccc3c(c2)OCO3)sc2nc(-c3ccc(F)cc3)cn12` here?
Its viability is 105%.

Which viability does the source give for `Nc1c(S(=O)(=O)c2ccccc2)c2nc3ccccc3nc2n1Cc1ccco1` here?
Its viability is 73.8%.

For `CCN(CCNC(=O)CCCn1nc(C)n2c(cc3sccc32)c1=O)c1ccccc1`, which viability is on record?
Its viability is 93%.

Which viability does the source give for `Cc1ccc(N2CC(C(=O)Nc3cccc(F)c3)CC2=O)cc1` (stereo not given) here?
Its viability is 103%.

For `CCOc1ccc(NC(=O)CN2C(=O)COc3ccc(Cl)cc32)cc1`, which viability is on record?
The viability was 90.1%.

With `CN1CCN(c2ccccc2NC(=O)C(Cc2ccccc2)n2cccc2)CC1` (stereo not given) as the molecule, how does the viability read?
The viability was 59.3%.

With `CN1CCCc2cc3c(C(F)(F)F)cc(=O)oc3nc21` as the molecule, how does the viability read?
The viability was 102%.

With `O=C(Nc1nc(-c2ccccn2)cs1)C1COc2ccccc2O1` (stereo not given) as the molecule, how does the viability read?
Its viability is 11.5% (active).

Which viability does the source give for `Cc1cc(-c2nnc(-c3cc4ccccc4oc3=O)o2)c(C)n1-c1ccccc1` here?
Its viability is 79.1%.

Which viability does the source give for `COc1cccc(-c2nc(CS(=O)CC(=O)NCc3ccc4c(c3)OCO4)c(C)o2)c1` (stereo not given) here?
Its viability is 101%.

Which viability does the source give for `CCCCC(=O)OCCNC(=O)c1cc2ccccc2oc1=O` here?
The viability was 95.2%.

For `CC(=O)Nc1ccc(S(=O)(=O)NCCc2cc3c(C)ccc(C)c3[nH]c2=O)cc1`, which viability is on record?
The viability was 94.2%.

For `Fc1cc2nc(-c3ccncc3)[nH]c2cc1F`, which viability is on record?
Its viability is 94.6%.

With `CCC(=O)NCCn1c(C)cc2ccccc21` as the molecule, how does the viability read?
Its viability is 92%.

Which viability does the source give for `O=C(O)c1cccc(NS(=O)(=O)c2cccc3cccnc23)c1` here?
The viability was 99.8%.

Which viability does the source give for `NC(=O)COc1ccc(=O)n(-c2ccccc2)n1` here?
Its viability is 105%.

Which viability does the source give for `COc1cc2c(C(=O)NCc3ccccn3)cn(C)c(=O)c2cc1OC` here?
The viability was 95.3%.

Which viability does the source give for `CCOc1ccc(N(CC(=O)NCc2ccccc2)S(C)(=O)=O)cc1` here?
The viability was 101%.

Which viability does the source give for `COc1ccc(S(=O)(=O)Cc2ccc(C(=O)N3CCN(C4CCCCC4)CC3)o2)cc1` here?
The viability was 90%.

Which viability does the source give for `CCn1c(CNC(=O)C23CC4CC(CC(C4)C2)C3)nnc1SCC(=O)Nc1nnc(C)s1` here?
Its viability is 96.9%.

With `COc1ccc(N(CC(=O)NCc2ccco2)S(=O)(=O)c2c(C)nn(C)c2C)cc1` as the molecule, how does the viability read?
Its viability is 92.6%.

With `Cc1cccnc1NC(=O)c1c(O)c2ccccc2n(C)c1=O` as the molecule, how does the viability read?
Its viability is 98%.

Which viability does the source give for `COc1ccc(C2OC(=O)CC2C(=O)N2CCN(c3cc(Cl)ccc3C)CC2)cc1OC` (stereo not given) here?
Its viability is 95.5%.

Which viability does the source give for `CCc1cc2c(=O)c(-c3nc4ccccc4n3C)c(C(C)C)oc2c(CN2CCN(C)CC2)c1O` here?
Its viability is 82.8%.

With `CCCSc1nnc2c(n1)OC(c1cccn1C)N(C(C)=O)c1ccccc1-2` (stereo not given) as the molecule, how does the viability read?
The viability was 104%.

Which viability does the source give for `CC(NC(=O)CSc1ncnc2nc[nH]c12)c1ccccc1` (stereo not given) here?
Its viability is 96%.

For `Cc1ccc(-n2nnc3c(=O)n(CC(=O)NCc4ccco4)cnc32)cc1`, which viability is on record?
The viability was 63.4%.

Which viability does the source give for `O=C(c1oc(=O)c2ccccc2c1-c1ccccc1)N1CCC(O)CC1` here?
The viability was 91.6%.

For `CC(CCCC(C)(C)O)NCCO` (stereo not given), which viability is on record?
Its viability is 106%.

With `O=C(c1ccco1)N1CCN(c2nc3ccsc3c(=O)s2)CC1` as the molecule, how does the viability read?
Its viability is 94.3%.
